Source: PubChem BioAssay
The full list was thinned out, with hits kept by preference.
LmPK inhibitor = inhibitors of Leishmania mexicana pyruvate kinase. Potency, µM (top dose mostly 57.5 µM), usual class: inhibitors. actives 0.37% (n = 290,000). purified LmPK, Kinase-Glo ATP luminescence, 1 h. Q27686; active = well fitted curve in the direction sought with a large enough effect; inconclusive = small, poorly fitted or top-dose-only effect, or another doubt; inactive = no such curve, though single readings can be large; an effect the other way counts as inactive or inconclusive
Target sequence (Q27686 whole entry, looked up): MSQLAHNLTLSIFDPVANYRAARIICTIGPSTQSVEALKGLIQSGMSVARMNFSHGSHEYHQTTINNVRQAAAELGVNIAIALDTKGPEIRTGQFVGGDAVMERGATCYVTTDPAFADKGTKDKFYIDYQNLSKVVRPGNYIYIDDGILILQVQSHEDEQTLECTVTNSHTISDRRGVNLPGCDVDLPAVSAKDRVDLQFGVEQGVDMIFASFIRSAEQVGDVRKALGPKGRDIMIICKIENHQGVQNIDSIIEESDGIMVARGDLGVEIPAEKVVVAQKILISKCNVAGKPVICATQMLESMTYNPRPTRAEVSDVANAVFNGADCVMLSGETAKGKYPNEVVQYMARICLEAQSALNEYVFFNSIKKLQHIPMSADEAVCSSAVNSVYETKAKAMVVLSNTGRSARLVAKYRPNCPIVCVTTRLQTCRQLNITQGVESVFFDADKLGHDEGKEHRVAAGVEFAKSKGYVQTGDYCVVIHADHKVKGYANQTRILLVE
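Purified LmPK (0.1 nM) converted ADP (0.1 mM) to ATP with PEP (0.5 mM) in imidazole buffer pH 7.2 with KCl and MgCl2, 1 h at room temperature. ATP was read by Kinase-Glo luminescence; data normalized to uninhibited and no-enzyme controls.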
NS1 function inh = blocks influenza NS1 protein function; AID 2326; actives 0.4% (n = 270,000); Potency, µM (doses to about 46.1 µM); also: actives are rising curves; nearly all actives have a fitted effect of over 50% in size
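A cell-based growth assay was used: compounds that relieve NS1-induced slow growth of budding yeast raise OD600. Assay medium was yeast nitrogen base with ammonium sulphate and -URA supplement, pH 6.0, with 2% galactose.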
Shiga toxin inh = blocks Shiga toxin action in Vero cells. inhibition, % at 38.7 µM. actives 9.2% (n = 290,000). Vero cells, Shiga toxin protein synthesis inhibition reporter; in the data active = inhibition mostly above about 28%, no sharp cut-off; inactive = mostly below about 43%
Cycloheximide cs = affects cycloheximide protein synthesis inhibition readout, counter-screen. max response, %. actives 12% (n = 300,000). cell reporter, cycloheximide protein synthesis inhibition counterscreen; in the data active = max response mostly above about 13%, no sharp cut-off; inactive = mostly below about 14%; also: read at 38.3 µM for the half of the compounds with a filed dose
SARS PLP yeast = SARS-CoV PLP inhibition in yeast; S. cerevisiae expressing SARS-CoV PLpro, growth rescue; Potency, µM (highest dose often 32.9 µM), most hits filed as activators; actives 0.19% (n = 330,000); also: nearly all actives have a fitted effect of over 55% in size
TbPYK inhibitor = T. brucei pyruvate kinase inhibition | TbPYK enzyme, Kinase-Glo Plus ATP luminescence, 45 min | Potency, µM (titrated, usually from 76.8 µM), usual class: inhibitors | actives 0.12% (n = 410,000) | AID 624173; active = well fitted curve in the direction sought with a large enough effect; inconclusive = small, poorly fitted or top-dose-only effect, or another doubt; inactive = no such curve, though single readings can be large; an effect the other way counts as inactive or inconclusive; also: nearly all actives have a fitted effect of over 50% in size
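Glycolytic pyruvate kinase of T. brucei was incubated with substrate, test compound and 130 uM ADP for 45 minutes at room temperature. Luminescent Kinase-Glo Plus signal was measured after 10 minutes.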
Each line names hits and unclear results; the compound was inactive in the other large screens. Unless noted, calls follow the shape of the full dose curve.

Cn1c(/C=N/NC(=O)c2ccccc2Br)nc2ccccc21	Cycloheximide cs 14.8
COc1ccc2nc(NC(=O)C3COc4ccccc4O3)sc2c1 (configuration not stated)	Shiga toxin inh 77, Cycloheximide cs 30
CC1=C(C(=O)N(C(C)C)C(C)C)CC(CC(=O)NCc2ccco2)C(=O)N1CCC1=CCCCC1 (configuration not stated)	none (no result: LmPK inhibitor, NS1 function inh, Shiga toxin inh, Cycloheximide cs, SARS PLP yeast)
O=S(=O)(c1ccc(Cl)cc1)c1nc(-c2cccs2)oc1N1CCCCC1	none (no result: LmPK inhibitor, NS1 function inh, Shiga toxin inh, Cycloheximide cs, SARS PLP yeast)
Cc1cnc(NC(=O)C2(c3ccccc3)CC2)s1	Shiga toxin inh 74.0, Cycloheximide cs 20.0
O=c1[nH][nH]c2c1[C@@H](c1ccc(F)cc1)O[C@H](CCc1ccccc1)C2	none (no result: LmPK inhibitor, NS1 function inh, Shiga toxin inh, Cycloheximide cs, SARS PLP yeast)
Cc1csc(NC(=O)CS(=O)(=O)c2ccccc2)n1	Shiga toxin inh 48, Cycloheximide cs 28 (no result: NS1 function inh)
O=C(Nc1ccc(Br)cc1)c1cc(-c2cccs2)on1	Shiga toxin inh 114, Cycloheximide cs 22
Cc1ccc(COc2ccsc2-c2n[nH]c(=S)n2C)cc1	none (no result: TbPYK inhibitor)
Cc1ccc(C(=O)c2cc3ccccc3o2)cc1	Shiga toxin inh 93, Cycloheximide cs 55
O=C(O/N=C1\CCS(=O)(=O)c2sccc21)c1ccc(F)cc1	Shiga toxin inh 78, Cycloheximide cs 37 (no result: NS1 function inh)
C/C(=N\NC(=O)c1cccc(F)c1)c1ccc(Br)s1	Cycloheximide cs 39
CC1(C(=O)NCCc2c[nH]c3ccccc23)CCN1Cc1csc2ccccc12 (configuration not stated)	none (no result: LmPK inhibitor, NS1 function inh, Shiga toxin inh, Cycloheximide cs, SARS PLP yeast)
NS(=O)(=O)c1cc(Cl)c(NC(=O)COC(=O)c2ccccn2)c(Cl)c1	none (no result: LmPK inhibitor, NS1 function inh, Shiga toxin inh, Cycloheximide cs)
CC(=O)c1sc(NC(=O)C=C(C)C)nc1C	LmPK inhibitor inconclusive, Shiga toxin inh 66, Cycloheximide cs 44
COc1cc(/C=C2\NC(=S)NC2=O)ccc1OCc1cccc(C(=O)O)c1	Shiga toxin inh 102, Cycloheximide cs 79
O=C(CSc1ccccc1)NCc1ccc2c(c1)CCN2C(=O)c1ccc(F)cc1	none (no result: LmPK inhibitor, NS1 function inh, Shiga toxin inh, Cycloheximide cs, SARS PLP yeast)
O=C(NC1CCCC1)C(c1ccccn1)N(C(=O)c1csnn1)c1ccccc1F (configuration not stated)	none
CC(=O)Nc1nc(COc2ccc3ccccc3c2)cs1	Shiga toxin inh 97, Cycloheximide cs 52 (no result: TbPYK inhibitor)
Cc1cccc(Nc2nnc(SCC3CCCCO3)s2)c1 (configuration not stated)	Shiga toxin inh 49, Cycloheximide cs 36
Cc1ccc(NC(=O)CSc2nnc3ccccn23)cc1	Shiga toxin inh 72
COc1ccc(CNC(=O)CN(Cc2ccc(OC)cc2)C(=O)CCC(=O)Nc2ccccn2)cc1	none
CCCCn1nnnc1C(c1cc2ccccc2o1)N(Cc1ccccc1)Cc1ccccc1 (configuration not stated)	none (no result: LmPK inhibitor, NS1 function inh, Shiga toxin inh, Cycloheximide cs, SARS PLP yeast)
CC(C)CCN(C(=O)C1=COCCO1)c1c(N)n(Cc2ccccc2)c(=O)[nH]c1=O	none (no result: LmPK inhibitor, NS1 function inh, Shiga toxin inh, Cycloheximide cs)
COC(=O)C1CCCCN1C(=O)c1ccc2oc(Cc3ccccc3)nc2c1 (configuration not stated)	Shiga toxin inh 83, Cycloheximide cs 67
O=C(CCNS(=O)(=O)c1ccc(Cl)cc1)N1CCOCC1	none
O=C(NCCc1csc(-c2ccccc2)n1)c1cccs1	Cycloheximide cs 13.1
CCOC(=O)c1cnn(-c2ccc(C(F)(F)F)cn2)c1N	Shiga toxin inh 77, Cycloheximide cs 40
O[C@H]1CN(CC2CCCCC2)[C@@H](c2ccccc2)C[C@@H]1n1cc(C2CC2)nn1	none (no result: LmPK inhibitor, NS1 function inh, Shiga toxin inh, Cycloheximide cs, SARS PLP yeast)
COC(=O)c1oc2ccc(Cl)cc2c1N	Shiga toxin inh 99, Cycloheximide cs 22
CCOc1ccc(NC(=O)CS(=O)(=O)Cc2nc(-c3ccc(C)cc3)oc2C)cc1	none (no result: LmPK inhibitor, NS1 function inh, Shiga toxin inh, Cycloheximide cs, SARS PLP yeast)
O=C(Nc1ccc(-c2noc(CCc3ccccc3)n2)cc1)c1cccnc1	Shiga toxin inh 40, Cycloheximide cs 27
CCCS(=O)(=O)NCCc1csc(-c2cccnc2)n1	none (no result: LmPK inhibitor, Shiga toxin inh, Cycloheximide cs, SARS PLP yeast, TbPYK inhibitor)
Cc1onc(-c2c(F)cccc2Cl)c1C(=O)O/N=C(\N)c1ccc([N+](=O)[O-])o1	Shiga toxin inh 36
O=C(CSc1nc2ncccc2[nH]1)NCc1ccccc1	Cycloheximide cs 16
COC(=O)c1ccc(N=Nc2c(C)[nH]n(-c3ccccc3)c2=O)cc1	none
